Results: PubChem BioAssay AID1347416 (National Center for Advancing Translational Sciences (NCATS), 2020)
Out of some 4,100 compounds screened, about 1,600 (39%) were called active. Another 25% or so got no clear call; they are omitted. The call rests on the fitted dose curve; in most records, active means well fitted inhibition curve with a large enough effect; inconclusive means small, poorly fitted or top-dose-only effect; inactive means no such curve, though single readings can be large or run the other way. This is one part of the list.

test: qHTS Validation assay for Inhibitors of Plasmodium falciparum Dd2 growth in vitro; further: nearly all actives have a fitted effect of over 70% in size; settings: P. falciparum Dd2 in RBCs, SYBR Green growth, 72 h; series mostly up to 28.7 µM
In short: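 P. falciparum Dd2-infected red blood cells (2.5% hematocrit, 0.3% parasitemia) grown 72 h at 37 °C under 5% O2 with compounds in a titration, 29 uM to 0.5 nM final. Growth read as SYBR Green-1 fluorescence after ~16 h lysis; artesunate 300 nM as positive control.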
Potency means the concentration at half of the fitted maximal effect.

SMILES	Potency
COc1cc(Cl)c(C)cc1NC(C)C(=O)Nc1cc(C(F)(F)F)ccc1N1CCOCC1 (stereo not drawn)	0.422 µM (active)
Cc1ccsc1-c1[nH]nc2ncc(-c3ccccc3)nc12	inactive
Cc1nn(-c2ccc(C(C)C)cc2)c(C)c1[C@@H]1C=C[C@@H](NCc2ccccc2)C1	21.7 µM (active)
CN1C2CCC1/C(=C\c1ccccc1)C(=O)/C2=C\c1ccccc1	2.11 µM (active)
COc1cc(C(=O)NC2CCN(c3cc(-c4ccccc4)[nH]n3)CC2)cc(OC)c1OC	5.96 µM (active)
CC1(c2ccccc2)N(Cc2ccccc2F)C(=O)OC12CCN(Cc1cccc(O)c1)CC2 (stereo not drawn)	6.68 µM (active)
O=C(CCc1ccccc1)N1CCc2c(nc(-c3ccc(F)cc3)[nH]c2=O)C1	inactive
CC(=O)Nc1ccc(NC(=O)c2c(C)oc3ccn(Cc4ccc(F)cc4)c(=O)c23)cc1	10.6 µM (active)
Oc1ccc(Cl)cc1CNCC1CCCCC1	4.22 µM (active)
COc1ccc(-n2c(/C=C(\C)O)nc(=O)c3c(C)cc(C)nc32)cc1	3.35 µM (active)
COC(=O)c1cc(O)cc(OC)c1Oc1cc(C)cc(O)c1C(=O)O	4.22 µM (active)
Cc1cnc(C2CCC2)n1C1CCCN(C(=O)CCCc2ccccc2)C1 (stereo not drawn)	15 µM (active)
Cc1ccc2nc(-c3ccc(O)c(O)c3)cn2c1	13.3 µM (active)
COCC1CN(C)CC12CCN(C(=O)CC1=CCCCC1)CC2 (stereo not drawn)	inactive
COc1cc(OC)cc(-c2cc3nc4c(c(N5CCN(c6ncccn6)CC5)n3n2)CCCC4)c1	4.22 µM (active)
CCCc1ccc(C(=O)NC(=O)c2ccccc2O)cc1	1.06 µM (active)
OC(CNCc1cccc(Br)c1)c1ccccc1 (stereo not drawn)	5.96 µM (active)
O=C1NCCCCCN(C(=O)CC2CCCC2)[C@@H]2C[C@@H](C(=O)N3CCc4ccccc4C3)C[C@H]12	inactive
O=C(CNC1=NCCC1)c1ccc2c(c1)OCCO2	inactive
CC12CC3CC(C)(C1)CC(Nc1nc(N4CCOCC4)nc4ccccc14)(C3)C2	9.44 µM (active)
Cc1ccc(Cl)cc1NC(=O)c1nnn(Cc2ccccc2)c1N	inactive
COc1ccccc1N1CCN(C(=O)c2ccc3c(=O)n(Cc4ccc5c(c4)OCO5)c(=O)[nH]c3c2)CC1	2.99 µM (active)
CCN(CC)CCNC(=O)c1c(O)c2cccc3c2n(c1=O)CCC3	10.6 µM (active)
COc1cc(Br)c(C2CC(=O)Nc3cc4c(cc32)OCCO4)cc1OC (stereo not drawn)	2.37 µM (active)
COC(=O)C1=C(C)Nc2nnnn2C1c1ccccc1Cl (stereo not drawn)	inactive

SMILES	Potency
CN(CC1(C)CCOCC1)C(=O)c1ccco1	inactive
Cc1nn2c(c1-c1ccccc1Oc1ccccc1)N(Cc1ccccc1O)CCC2	4.85 µM (active)
Cc1ccc(/C=N/Nc2cc(C)nc(NCc3ccccc3)n2)cc1	5.31 µM (active)
Cc1ccc(-c2nc3ccccc3c(=O)n2O)cc1	inactive
CCCOc1ccc(Oc2nc(-c3ccncc3)nc3ccccc23)cc1	4.22 µM (active)
COc1ccccc1N1CCN([C@H]2[C@@H]3OC[C@@H](O3)[C@@H](NCc3ccc(-c4ccccc4)cc3)[C@@H]2O)CC1	15 µM (active)
CC1CCc2cc(F)ccc2N1C(=O)CSc1nnc2c(n1)[nH]c1ccc(F)cc12 (stereo not drawn)	8.41 µM (active)
CNC(=O)c1ccsc1NC(=O)CCS(=O)(=O)c1ccccc1	inactive
S=C(NCc1ccccc1)N1CCn2cccc2C1c1cccnc1 (stereo not drawn)	9.44 µM (active)
Cc1ccc(Oc2ccc(NC(=O)c3ccco3)cc2)cc1	10.6 µM (active)
Oc1ccccc1Nc1nc(-c2ccccc2O)nc2ccccc12	0.944 µM (active)
O=[N+]([O-])c1ccc(S(=O)(=O)N2CCn3cccc3C2c2ccc(Br)cc2)cc1 (stereo not drawn)	5.96 µM (active)
O=C(NC1CCCN(c2cc(-c3ccccc3)[nH]n2)C1)c1ccccc1 (stereo not drawn)	inactive
O=C(Nc1ccccc1N1CCCC1)c1cc2ccccc2o1	inactive
CC1CCN(C(=O)CSc2nc(-c3ccc(C(C)C)cc3)no2)CC1	1.19 µM (active)
Cn1cnc(S(=O)(=O)N2CCCC(Cc3noc(-c4cccnc4)n3)C2)c1 (stereo not drawn)	inactive
COc1ccccc1CNCC(O)(c1ccc(Cl)cc1)c1ccc(Cl)cc1	1.5 µM (active)
O=C(Nc1ccc(Cl)cc1)c1cc2c(-c3ccccc3)nn(-c3ccccc3)c2s1	2.37 µM (active)
CCOc1ccccc1C(=O)N1CCN(C(=O)c2nnn3c2COC(c2ccccc2)C3)CC1 (stereo not drawn)	16.8 µM (active)
CCCCNc1cc(C)nc(NCc2ccccc2)n1	9.44 µM (active)
NCC(=O)N1CCC(n2nccc2NC(=O)c2ccc3c(c2)OCO3)CC1	inactive
CCN(CC)c1ccc(C(=O)NCc2nnc3c(-c4nc(C(C)C)no4)cccn23)cc1	inactive
COc1ccc(-c2nc(C3CC3)nc3c2CCN(Cc2cccnc2)CC3)cc1	13.3 µM (active)
CC(=O)Nc1cccc(-c2cc(C(=O)NCc3c(C)cc(C)[nH]c3=O)c3c(c2)N(C(C)C)CCO3)c1	9.44 µM (active)
COc1ccc(CCc2nc3nccc(-c4ccc5c(c4)OCCCO5)n3n2)cc1OC	inactive

SMILES	Potency
CN1C[C@@H](NC(=O)COc2ccccc2)C[C@H]1c1nc(-c2ccc3c(c2)OCO3)no1	inactive
Cc1cc(C)cc(N=Cc2[nH]c3ccc(Br)c(Cl)c3c2O)c1	11.9 µM (active)
Cc1cc(Nc2ccc(Br)c(C)c2)n2nc(C)nc2n1	1.33 µM (active)
CCN(CC)S(=O)(=O)c1ccc(N2CCCCC2)c(NC(=O)C2=COCCO2)c1	6.68 µM (active)
Cc1ccc(NC(=O)c2cc(-c3ccc[nH]3)n[nH]2)cc1C	inactive
COCCn1c(C)cnc1CC1CCN(C(=O)Nc2ccccc2F)C1 (stereo not drawn)	inactive
Cc1cccc(C)c1NC(=O)CN1C(=O)NC(c2ccccc2Cl)C2=C1COC2=O (stereo not drawn)	inactive
COC[C@@H]1CN(c2cnccn2)C[C@H]1C(=O)Nc1ccc(OC)nc1	inactive
O=C(C[C@@H]1CCNC[C@@H]1Cc1cc(COc2ccccc2)on1)NCc1cccs1	inactive
O=C(c1ccc(OC2CCN(Cc3c[nH]c4ccccc34)CC2)cc1)N1CCCCC1	15 µM (active)
O=C1c2c(nc(CNCc3cccc(F)c3)n2Cc2ccccc2)NCCN1Cc1cccc(Cl)c1	inactive
CCC(=O)N1c2ccccc2CC1C(=O)NCCc1ccccc1OC (stereo not drawn)	inactive
COc1cccc(N2C(=O)C(CC(=O)Nc3ccccc3)N(CCc3sccc3C)C2=O)c1 (stereo not drawn)	inactive
CCN1Cc2nc(OC)c(CNC(=O)C(C)n3cc(C)cn3)cc2C1=O (stereo not drawn)	inactive
C[C@H](C(=O)N1CCCC1)C1CC[C@@]2(C)Cc3sc(NC(=O)C4CC4)nc3[C@@H](C)[C@@H]2[C@H]1O (stereo partly drawn)	inactive
Cc1cccc(N2CCN(c3nc4ccccc4c4nnc(C)n34)CC2)c1C	5.31 µM (active)
Cc1ccc(OC2(C(=O)NC(C)c3nn[nH]n3)CCNCC2)cc1 (stereo not drawn)	inactive
Cc1ccc(C)c(N=Nc2nc3ccccc3n2C)c1	0.299 µM (active)
CCn1cc(C(=O)N2CCN(c3ccc(OC)cc3)CC2)c(=O)c2cc(S(=O)(=O)N3CCOCC3)ccc21	inactive
CC(C)c1ccccc1NC(=O)Cn1cccc1-c1nc(-c2ccccc2)no1	4.22 µM (active)
N=c1c2c(n(Cc3ccccc3)c3c1CCC3)CCC2	4.22 µM (active)
CC(C)C[C@H]1NC(=O)[C@@H]2C[C@@H](NC(=O)CS(=O)(=O)c3ccccc3)CCN2C1=O	inactive
COc1ccccc1C(=O)NC1CCCN(c2cc(-c3ccc(F)cc3)[nH]n2)C1 (stereo not drawn)	inactive
O=C1C=C(c2cccc(CO)c2)C[C@@H](c2ccc(Cl)cc2)C1	3.76 µM (active)
O[C@@H]1CC(CNCC2CCCC2)(COc2ccc(C(F)(F)F)cn2)C[C@@H]1O (stereo partly drawn)	5.31 µM (active)

SMILES	Potency
CC(=O)N1CCC([C@@H]2CN(C3CCN(CC(C)C)CC3)C[C@H]2CO)CC1	inactive
Cc1ccc(-c2noc(CCC(=O)Nc3ccc(C)cn3)n2)cc1	inactive
COc1nccnc1NC1CCN(C(=O)Cc2ccccc2)CC1	inactive
CCn1c(/C=C/c2cc(Br)ccc2O)nc2ccccc2c1=O	4.22 µM (active)
CC(C)c1noc(-c2cccn3c(CNC(=O)c4cc(F)ccc4Cl)nnc23)n1	inactive
COc1nc2ccccc2nc1CCC(=O)N[C@H]1COC[C@H]1Cc1cc(C)no1	inactive
CCOC(=O)c1ccc(NC(=O)c2ccco2)cc1	inactive
COc1ccccc1Nc1cnc2ccc(-c3ccc(F)cc3)nn12	6.85 µM (active)
O=C(O)COc1ccc(-c2nccc3c2C(=O)N(Cc2ccccc2)CC(CNC(=O)c2ccc(F)cc2)O3)cc1 (stereo not drawn)	inactive
O=S(=O)(c1ccccc1)c1nnn2c1nc(NC1CCN(Cc3ccccc3)CC1)c1cc(Cl)ccc12	2.99 µM (active)
COc1ccccc1CN(C)C1CCCc2ccccc21 (stereo not drawn)	inactive
O=C(Nc1ccc(Cl)cc1)c1nc2c(o1)CCN(Cc1ccc(F)cc1F)CC2	inactive
Cc1cc(C)c(CN2C(=O)c3ccccc3S(=O)(=O)c3ccc(C(=O)OCC4CCCO4)cc32)c(C)c1 (stereo not drawn)	6.68 µM (active)
CCOc1ccc2nc(N3CCN(C(=O)C(C)C)CC3)sc2c1	inactive
c1ccc(-c2noc(-c3ccn4c(CN5CCSCC5)nnc4c3)n2)cc1	inactive
COC[C@@H]1CN(Cc2cc(OC)cc(OC)c2)C[C@H]1C(=O)N(C)C	inactive
O=C(COc1ccccc1)NC1CC(=O)N(c2ccc3c(c2)OCCO3)C1 (stereo not drawn)	inactive
COc1ccc(-c2cc3c(=O)n(CCNC(=O)c4ccc(OC)nc4)ccn3n2)cc1	inactive
CC(C)Cc1cc(C(=O)Nc2cc(Br)ccc2O)no1	4.73 µM (active)
CCOc1cc(CNCC(O)c2ccccc2)cc(Cl)c1OC (stereo not drawn)	3.35 µM (active)
C=CCOC(=O)C(C#N)c1nc2ccccc2nc1N1CCC(C(=O)OCC)CC1 (stereo not drawn)	2.37 µM (active)
CCCCN(CC)CCCNC(=O)c1ccc2c(c1)N(Cc1ccc(C)cc1)C(=O)c1ccccc1S2	1.88 µM (active)
COc1cccc(NC(=O)CCc2c(C)nc3c4cccnc4nn3c2C)c1	inactive
